Results on 54 sequences are retold here after paper PMC7819943, “Rice protein-binding microarrays: a tool to detect cis-acting elements near promoter regions in rice”.

In all, about 68,000 sequences were measured (“fluorescence intensity (a.u.)”: median about 9,100, highest 2% from about 16,000 on). Only a selection was taken, and the highest values are over-represented in it overall.

Chain of OsWRKY34 (Q0JBA9 entry or part of it): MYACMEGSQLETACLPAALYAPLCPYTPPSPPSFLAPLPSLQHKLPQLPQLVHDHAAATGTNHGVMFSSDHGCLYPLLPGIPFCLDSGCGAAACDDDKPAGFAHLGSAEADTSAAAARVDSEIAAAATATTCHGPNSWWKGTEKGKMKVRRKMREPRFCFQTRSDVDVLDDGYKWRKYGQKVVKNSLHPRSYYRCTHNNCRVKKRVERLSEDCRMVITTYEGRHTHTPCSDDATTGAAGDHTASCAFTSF

This assay addresses OsWRKY34 (Oryza sativa, UniProt Q0JBA9 1-250). In words: protein-binding microarray (RPBM); PBS, 2% BSA, 51.3 ng/ul salmon testes DNA, 50 uM zinc acetate, 200 nM TF, 25 C, 1 h; high values mean tight binding. Particulars: protein: recombinant; tags: N-terminal polyhistidine and DsRed monomer fusion (pET32a); label: CyDye5-dUTP incorporated in the synthesized complementary strand; 3' TTTTT single-stranded linker to array surface; dsDNA, one strand shown. In short, it runs like this:
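Transcription factors were made in E. coli BL21-CodonPlus as N-terminal fusions to a polyhistidine tag and DsRed, then purified on Ni–NTA. After primer extension with Cy5-dUTP and blocking with 2% BSA, a custom Agilent array was exposed for 1 h at 25 °C to 200 nM protein in PBS, 2% BSA, salmon testes DNA and 50 µM zinc acetate. Washed arrays were scanned on an Axon 4000B, and the binding signal is per-feature fluorescence intensity in arbitrary units.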
“GACTTTTCGGTTCTTAAGCTGACTTATAATTAGTCTAAACCGGAGTCACCTAGTGCAG”: the binding signal was 8630 fluorescence intensity (a.u.).
With “CAAATTATGAGCCTGTTCACTTTGATGCTCTTTTCAACCACGGAGTCACCTAGTGCAG”, the binding signal is 8320 fluorescence intensity (a.u.).
Consider “TGTTTGACACCATTGACTTTTTAGTATGTGTTTGACCATTCGGAGTCACCTAGTGCAG”, for which the binding signal was 13200 fluorescence intensity (a.u.).
Next, “ATCCTGATCAGATTCTGAACTCCTTTTCTCTCTGCGCCCACGGAGTCACCTAGTGCAG”: 8480 fluorescence intensity (a.u.); “GATCCGACTCCTACTTCTAACGTAGATTTTCGGCCTTTATCGGAGTCACCTAGTGCAG”: 8370 fluorescence intensity (a.u.); “TCCTCTTCTGTTTTTCTGTTTTTTTTCGTTTCTCTTCCCTCGGAGTCACCTAGTGCAG”: 13300 fluorescence intensity (a.u.).
As to “TACCGTCGTGCTCCATCAATTCCATCTCCACGTGTTATTGCGGAGTCACCTAGTGCAG”, the binding signal was 10900 fluorescence intensity (a.u.).
As for “AATGTTTGACACCGTTGACTTTTTAACACATGTTTGACCGCGGAGTCACCTAGTGCAG”, the binding signal was 39300 fluorescence intensity (a.u.).
“GGGAAACCAGGCTATCCTCTTGGTCACTCTGCACCAATTCCGGAGTCACCTAGTGCAG”: the binding signal is 10500 fluorescence intensity (a.u.).
Next, “GGTGGGGTTGGCAGCTTTCGTGCTTGGTCAACCGGGCATGCGGAGTCACCTAGTGCAG”: 8520 fluorescence intensity (a.u.).
Next, “AGGAAATGTCTCATCAAATACTAGATTGGTTTTTTTTTACCGGAGTCACCTAGTGCAG”: 8960 fluorescence intensity (a.u.); “TTGGCGCGCGGTTGGTGGGGCGGTGGTGGTGGTGGTGCCTCGGAGTCACCTAGTGCAG”: 17400 fluorescence intensity (a.u.).
Next, “GTTTCCATAGCATTACACTTTTGTAACTATTATTGTTTTGCGGAGTCACCTAGTGCAG”: 9760 fluorescence intensity (a.u.).
In the case of “TGCACTTCTCCACTTCACTCCTCGTCTCTTGCCGTCTTTTCGGAGTCACCTAGTGCAG”, the binding signal was 13200 fluorescence intensity (a.u.).
Turning to “ACAGCCTATATACACTACTCACTCCGTCTCAGAATATAAGCGGAGTCACCTAGTGCAG”, the binding signal was 8900 fluorescence intensity (a.u.).
In the case of “CTGCGTTTATTTGGGTTTATTTGGGGCTGAGAGAGTACATCGGAGTCACCTAGTGCAG”, the binding signal is 13800 fluorescence intensity (a.u.).
“TTTCTACACCCTGTAGATCCTTGGACCCACATGCAGACCACGGAGTCACCTAGTGCAG”: the binding signal is 8730 fluorescence intensity (a.u.).
As to “ATCTGGTCTGCAGGTATTTTCTTTGTATTGTATATTTCTACGGAGTCACCTAGTGCAG”, the binding signal is 10000 fluorescence intensity (a.u.).
Next, “CCCTCCGTTTCAAAATGTTTGACACCGTTGACTTTTTAATCGGAGTCACCTAGTGCAG”: 14900 fluorescence intensity (a.u.); “GGTAGGATTGTACTTTTTTTTTTTTTGGGACGGAGGGGTACGGAGTCACCTAGTGCAG”: 10100 fluorescence intensity (a.u.); “CCCATTCTAGATATTAACTACTAATCTGACTCTATTTTTTCGGAGTCACCTAGTGCAG”: 8880 fluorescence intensity (a.u.).
As for “GATTTTGACTTTTTACTTGCACTGTTTGACCATTCATATTCGGAGTCACCTAGTGCAG”, the binding signal was 16300 fluorescence intensity (a.u.).
As for “TGGGAGGAGGGAGGGAGGAGGAGGGCGGAGATAGGTGGTGCGGAGTCACCTAGTGCAG”, the binding signal was 11400 fluorescence intensity (a.u.).
On to “TCTTTCATACGGAATTCCTTTTCATTATTGGATGCCAGCTCGGAGTCACCTAGTGCAG”, for which the binding signal was 9330 fluorescence intensity (a.u.).
As for “CACCCTCGTTTCCACCCGCGCCCGCGCGCCGCGCGCCACTCGGAGTCACCTAGTGCAG”, the figure is 10800 fluorescence intensity (a.u.); as for “CCGCTGCCGCTTCCGCTTCCGCTTCTTCCGTTCTGGAGACCGGAGTCACCTAGTGCAG”, 10400 fluorescence intensity (a.u.); as for “GTATGACTTCTCCGTTTTTATATTTGCACTAATTTTTTAACGGAGTCACCTAGTGCAG”, 11200 fluorescence intensity (a.u.).
As for “GTTGACTTTTTTTAAAATATGTTTGACCGTTCATATTATTCGGAGTCACCTAGTGCAG”, the figure is 8770 fluorescence intensity (a.u.).
As for “TAGGAGGTGGCGGCCGGTGGTGGCGGATCCGGCGGCGGGGCGGAGTCACCTAGTGCAG”, the figure is 8840 fluorescence intensity (a.u.); as for “AGGAGGGGAGGCGCGGCGGAGGAGAAGAGGTGGGGATGGACGGAGTCACCTAGTGCAG”, 10000 fluorescence intensity (a.u.).
For “CGGTTTCGTTTGAGATTTTTTTTTGGTGGTTTTGATTTCGCGGAGTCACCTAGTGCAG”, the binding signal was 8640 fluorescence intensity (a.u.).
Next, “AACGGTTCTTCTGGTCATTTCCAATTCGCCATCCGTCTGTCGGAGTCACCTAGTGCAG”: 8930 fluorescence intensity (a.u.).
As for “TCCTCTTTTTGCTGGCTTTCTGTTGACTGTTATTTTATTTCGGAGTCACCTAGTGCAG”, the figure is 17100 fluorescence intensity (a.u.); as for “TTCCACGGTTTTCTTTTTTCGGTTTTTATCTTTTCTTTTTCGGAGTCACCTAGTGCAG”, 13200 fluorescence intensity (a.u.); as for “TTAGCACATGTTTGACCGTTCGTCTTATTCAAAAACTTTTCGGAGTCACCTAGTGCAG”, 12600 fluorescence intensity (a.u.).
“TTAATTATATGCTAATGGCTAACCTTATTTTACGTATCTTCGGAGTCACCTAGTGCAG”: the binding signal is 8180 fluorescence intensity (a.u.).
As for “TTCTCTACATTGTTCATTTAGTATTTTTTTCTTTTCATTTCGGAGTCACCTAGTGCAG”, the figure is 10700 fluorescence intensity (a.u.).
As for “TTCTTTTGTTGTCCAATTCATTTCCATTTCTTGCCGTTTTCGGAGTCACCTAGTGCAG”, the figure is 8320 fluorescence intensity (a.u.); as for “CGTCCTTATTGTGGTTTTCCACGTGTTTGTCTCTGTGTTTCGGAGTCACCTAGTGCAG”, 13300 fluorescence intensity (a.u.).
Consider “AGGAGGCGGGGCGGGGCGGCGGCGGCGGCGGCGGCGCCCGCGGAGTCACCTAGTGCAG”, for which the binding signal was 11500 fluorescence intensity (a.u.).
In the case of “GCACACATACACATACTGACAATGATGAGTTGATGACACACGGAGTCACCTAGTGCAG”, the binding signal is 8500 fluorescence intensity (a.u.).
“CGAATGGTCAAACATATGAGAAAAAGTCAACGATGTCATCCGGAGTCACCTAGTGCAG”: the binding signal is 13900 fluorescence intensity (a.u.).
For “TTTGACGCCGTTGACTTTTTTAAAAATGTTTGACCGTTCACGGAGTCACCTAGTGCAG”, the binding signal was 25100 fluorescence intensity (a.u.).
Regarding “ATCCGAGCATCTCGCCTCGCCCCGCCCCGCCCCGATCGATCGGAGTCACCTAGTGCAG”, the binding signal was 9480 fluorescence intensity (a.u.).
As for “CTTCCCTAAATGTTTGACGCCGTTGACTTTTCTAAACATGCGGAGTCACCTAGTGCAG”, the binding signal is 18600 fluorescence intensity (a.u.).
Next, “GCCGTTTCTTCTTTCTTTTTTTTTTCCGTGTGTGTCGTTTCGGAGTCACCTAGTGCAG”: 16600 fluorescence intensity (a.u.); “GGAGGAGTACGACGGGGTGGGAGCGGCGGTGGGTGGGATGCGGAGTCACCTAGTGCAG”: 11500 fluorescence intensity (a.u.); “GCTCCGTCTTCCTGCTCCAGCCGCTCGCCATAGCCCACTGCGGAGTCACCTAGTGCAG”: 11100 fluorescence intensity (a.u.).
With “GGTGGGCGGAGTGGGAGGGGAGGCATCGGCGCCTCGGTGGCGGAGTCACCTAGTGCAG”, the binding signal is 16800 fluorescence intensity (a.u.).
On to “GCGCATGGTGTTCGGGAAGAAGTACATCGTCGAGGAGGGGCGGAGTCACCTAGTGCAG”, for which the binding signal is 8540 fluorescence intensity (a.u.).
Next, “AGCTCGTGTGGTGTATGTTGTTGTGTGCTGCTAGCTAGCTCGGAGTCACCTAGTGCAG”: 10200 fluorescence intensity (a.u.); “GCTCTCATGGCCTCACACACCGCGCCATTGCCATCGTTTCCGGAGTCACCTAGTGCAG”: 17000 fluorescence intensity (a.u.); “AAAAGCCGGTCTCCTTCATCTTCCCGTCCGTAAACCCTAACGGAGTCACCTAGTGCAG”: 10600 fluorescence intensity (a.u.).
As for “TTTTTCAATTTTTGGTTAAAATTTTTGGGGCTTTTCTTCGCGGAGTCACCTAGTGCAG”, the figure is 8990 fluorescence intensity (a.u.).
